PubChem BioAssay AID2314 (National Center for Advancing Translational Sciences (NCATS), 2010)
Where “and” joins values, the source holds several entries; their conditions need not be identical. Equal entries are not always repeated. The campaign covered roughly 300,000 compounds. About 37,000 (12%) were called active. Only a selection was taken, and actives are over-represented in it overall. A number with no mark means an inactive call. Rule as the data show it: active = max response mostly above about 13% (no sharp cut-off); inactive = mostly below about 14%.

Test: Cycloheximide Counterscreen for Small Molecule Inhibitors of Shiga Toxin; also: read at 38.3 µM for the half of the compounds with a filed dose; 0% is about no effect
Details: cell reporter, cycloheximide protein synthesis inhibition counterscreen; stronger effect = higher value

Compound	max response
COc1cccc(C(=O)NNS(=O)(=O)c2ccc(F)cc2)c1	11.3%
Cc1ccc(-c2nn(-c3ccccc3)cc2/C=N/NC(=O)c2ccc3c(c2)OCO3)cc1	16.9% (active)
CCc1ccc(OCC(=O)N(Cc2ccccc2)C2CCS(=O)(=O)C2)cc1 (stereo unspecified)	-3.33%
COCc1cc(C)nc(SCC(=O)Nc2cccc(C)c2)c1C#N	5.77%
Cc1csc(NC(=O)CSc2nc(=O)cc(N)n2-c2ccc(F)cc2)n1	16.3%
CCC1Sc2ccc(S(=O)(=O)CCC(=O)NCc3cccs3)cc2NC1=O (stereo unspecified)	15.6%
CCc1nnc(NC(=O)C2CC(=O)N(c3ccc4c(c3)OCCO4)C2)s1 (stereo unspecified)	6.49%
CCc1ccc(Oc2nc([N+](=O)[O-])nn2C)cc1	-1.09%
Cc1c(OC(C)C(=O)N[C@@H](Cc2ccccc2)C(=O)O)ccc2c3c(c(=O)oc12)CCCC3 (stereo partly specified)	-2.81%
Cc1ccnc(N2CCCC(C(=O)NC3CC3)C2)n1 (stereo unspecified)	-3.55%
COc1ccc(CCNC(=O)c2ccco2)cc1	33% (active)
CN(C)c1ccc(CNC2C3CC4CC(C3)CC2C4)cc1 (stereo unspecified)	-2.32%
Cc1cc(OC(=O)c2ccccc2Cl)ccc1N1C(=O)CCC1=O	43.6% (active)
CC(C)(C)NC(=O)C(=O)NN=C1CCCCCCC1	17.4%
CC(=O)OC(C(=O)NC1CCCCC1)c1ccccc1 (stereo unspecified)	-1.59%
c1ccc2c(c1)CCc1snnc1-2	-1.75%
COc1cc(CC(=O)N/N=C/c2ccccc2)c([N+](=O)[O-])cc1OC	16.2%
CN(CCc1ccccn1)C(=O)c1ccc(OC2CCN(CCc3ccccc3)CC2)cc1	17% (active)
CCC1CCCCN1C(=O)CSc1nc2c(c(=O)n1C)SC(C)C2 (stereo unspecified)	0.908%
C/C(=N/NC(=O)c1ccc(NC(=O)c2ccc(F)cc2)cc1)c1ccccc1	11%
O=C(Cn1c(-c2cncs2)nc2ccccc21)NC1CCCC1	-2.22%
COc1ccc2c(c1OC)C(=O)c1ccccc1C2=O	2.67%
Cc1cc(NC(=O)CN2CCC(O)(c3cccc(F)c3)CC2)no1	4.43%
CCOC(=O)CSC1=N/C(=C/c2ccc(-n3cncn3)cc2)C(=O)N1C(C)=O	-4.18%
CCOC(=O)c1ccc(NC(=O)Cn2cnc3cc(C)c(C)cc32)cc1	6.04%
O=C(Nc1ccncc1)c1cc2ccccc2o1	22.3% (active)

Compound	max response
Cc1ccc(CNC(=O)CCC(=O)N2CC(C)Sc3ccccc32)cc1 (stereo unspecified)	-1.08%
COC(=O)c1ccc(NC(=O)C23CC4CC(C2)CC(n2cnc(Cl)n2)(C4)C3)cc1	3.9%
CC(=O)Nc1cccc(-c2csc(Nc3cccc(C)n3)n2)c1	50.7% (active)
CCOc1ccc(N(CC(=O)Nc2cccc(OC)c2)S(C)(=O)=O)cc1	27.2% (active)
CCOc1ccccc1N1C(=O)CC(Sc2nccc(C)n2)C1=O (stereo unspecified)	0.743%
CC1CCN(C(=O)c2ccc(S(=O)(=O)Cc3cc(F)ccc3F)c([N+](=O)[O-])c2)CC1	0.662%
Cc1cccc(NS(=O)(=O)c2ccc([N+](=O)[O-])cc2)n1	-1.49%
N#Cc1cccc(CN2CCC(=O)N(CCO)CC2)c1	-1.61%
NC(=O)C1=C[C@@H](c2csc3ccccc23)C[C@@H](OCc2ccc(CO)cc2)O1	-2.5%
CCOC(=O)C1CCN(Cc2nnc(-c3cccc(Br)c3)o2)CC1	-0.93%
COc1cccc2c(C)c(C(=O)O)[nH]c12	33.1% (active)
CCOc1ccc2cc(C#N)c(SCC(=O)OC)nc2c1	26.6% (active)
Cn1cc(Cl)c(C(=O)NNC(=S)Nc2cccc(Cl)c2)n1	42% (active)
Cc1cccc(-[n+]2c(-c3cccc(Br)c3)[nH]c3nc4ccccc4nc32)c1	0.81%
CCN(CC)S(=O)(=O)c1ccc(NC(=O)c2cccnc2Cl)c(NC(=O)c2cccnc2Cl)c1	-1.75%
CCOc1cc(/C=C2\C(=N)N3N=C(C)SC3=NC2=O)ccc1OCCOc1ccccc1	-1.53%
O=C(Nc1ccccc1-c1nc2ccccc2[nH]c1=O)c1cccs1	0.926%
Cc1nc(COc2cc3oc(=O)cc(C)c3cc2Cl)cs1	5.56%
NNC(=O)CNC(c1ccccc1)c1cc(Cl)ccc1NC(=O)c1ccccc1 (stereo unspecified)	-3.14%
CCCC(C)C(=O)NCc1ccncc1 (stereo unspecified)	-3.47%
CC(C)n1c(NCc2c[nH]c3ccccc23)nc2ccccc21	5.28%
O=C(CNC(=O)COc1ccccc1)NCCc1ccccn1	5.88%
CCn1c(SCC(=O)Nc2nc(C)cs2)nnc1C(C)NC(=O)c1ccccc1 (stereo unspecified)	1.33%
NC(=O)c1ccc(Nc2ccc3c(c2)CCC3)c([N+](=O)[O-])c1	-2.88%
O=C(CCc1nnc2ccc(NCCCN3CCCC3=O)nn12)NCc1ccccc1Cl	-2.54%
COC(=O)[C@@H]1CC(O)CN1C(=O)C12CC3CC(CC(C3)C1)C2 (stereo partly specified)	-8.25%

Compound	max response
O=c1c2cc(-c3ccccc3)sc2nc2n1N=C(c1cccs1)CS2	57% (active)
COc1ccc(C)cc1-n1nnnc1SCC(=O)c1cc(C)n(Cc2ccco2)c1C	27.1%
NS(=O)(=O)c1ccc(CNC(=O)c2cnccn2)cc1	-2.6%
CSc1nc(C)cc(SC(C(C)=O)C(=O)Nc2ccccc2)n1 (stereo unspecified)	31.9% (active)
O=C(Oc1ccc2c(c1)CCC2)N1CCOCC1	53.5% (active)
Cc1cc(OCCCN2CCN(Cc3ccccc3)CC2)ccc1[N+](=O)[O-]	2.14%
COCc1c(C(=O)N/N=C/C2CC=CCC2)nnn1-c1nonc1N (stereo unspecified)	1.58%
CCCC[C@@H]1CN=C(N)N1CCc1cc(C(F)(F)F)cc(C(F)(F)F)c1	-4.84%
CN(C)/C=C(/C(=O)c1ccccc1Cl)S(C)(=O)=O	-0.829%
CC(=O)N1c2ccc(S(=O)(=O)N3CCCC(C(=O)NCc4ccc(Cl)cc4)C3)cc2CC1C (stereo unspecified)	10.9%
COc1ccccc1NC(=O)c1ccc2nc(N3C(=O)CCC3=O)sc2c1	7.91%
COc1cc(C(=O)N/C(=C\c2cn(C)c3ccccc23)C(=O)N2CCOCC2)cc(OC)c1OC	-5.05%
O=C(/C=C/c1ccc(Cl)c([N+](=O)[O-])c1)c1cccnc1	9.23%
CC(=O)CCS(=O)(=O)c1ccc(C)c(C)c1	27.6% (active)
CCN(C(=O)CSc1nnc(-c2ccncc2)o1)c1ccccc1	-2.4%
Nc1nc(NCC(=O)O)nc(N2CCCCCC2)c1[N+](=O)[O-]	-3.03%
COc1ccc(NC(=O)CNC(=O)Cn2ccc3ccccc3c2=O)c(OC)c1	-1.76%
Cc1ccc(C)c(N2CCN(S(=O)(=O)c3c(C)[nH]c(C)c3C(=O)N3CCCC3)CC2)c1	-1.94%
S=C(NCCc1ccccc1)NCC1CCCO1 (stereo unspecified)	29.4% (active)
Cc1cccc(NC(=O)COc2ccc(Br)cc2C)n1	42.7% (active)
COc1ccccc1C(=O)N1C(CC(=O)Nc2ccccc2C)C(=O)NC2CCCCC21 (stereo unspecified)	-3.1%
COc1ccc(-c2c3c(=O)n(C)c(=O)n(C)c3cn2-c2cccc(OC)c2)cc1	0.846%
O=C(COC(=O)c1ccc2c(c1)OCCO2)NCc1ccccc1	10.5%
Cc1ccccc1NC(=O)N1CCCC1C(=O)NCc1ccccc1 (stereo unspecified)	-1.83%
COCCCn1c(SCc2cccc(OC)c2)nc2cc(OC)c(OC)cc2c1=N	6.77%
CCn1nc(C)c(CNC(=O)C2CCC(=O)N(Cc3cccc(F)c3)C2)c1C (stereo unspecified)	-0.425%

Compound	max response
Cc1nc(C)c(-c2csc(NCCc3ccccc3)n2)s1	13.4% (active)
Cc1ccc(C(CNC(=O)Nc2ccccc2)N2CCN(C)CC2)cc1 (stereo unspecified)	-1.45%
CCOc1ccc(CNC(=O)CCC(=O)N2CCSc3ccccc32)cc1	3.9%
CCOC(=O)C1CCN(S(=O)(=O)c2ccc3c(c2)N(C(C)=O)CCO3)CC1	2.65%
COc1ccc(/C=C/C(=O)c2cc(Br)ccc(=O)c2O)cc1	-1.31%
Cn1nnc(NC(=S)NC(=O)c2ccccc2)n1	10.8%
CCN(CC)CCC(c1cc(OC)c(OC)c(OC)c1)c1c(OC)cc(OC)c2c(-c3ccccc3)cc(=O)oc12 (stereo unspecified)	-8.53% and -14.6%
NC(=O)c1cc2ccccc2o/c1=N/NC(=O)c1cccc(F)c1	8.31%
C=CCn1c(SCC(=O)NC)nnc1C12CC3CC(CC(C3)C1)C2	-1.24%
O=CN1CCN(C(=O)c2ccc(Br)o2)CC1	1.29%
Cc1cccc(CN2CCC(n3nccc3NC(=O)c3ccccc3C)CC2)n1	2.27%
CCCOc1ccc(C2NC(=O)NC(c3ccccc3)=C2C(C)=O)cc1OCC (stereo unspecified)	-7.3%
COc1ccc(CN2CCN(Cc3ccc(OC)c(OC)c3OC)CC2)cc1	-4.12%
CCN(CC)C(=O)C(=O)c1cn(CC(=O)NCc2ccc3c(c2)OCO3)c2ccccc12	-2.04%
COc1ccc(C(=O)NNC(=S)NC(=O)c2ccccc2[N+](=O)[O-])cc1	2.1%
O=C(NCCc1csc(-c2ccccc2)n1)c1ccccc1F	17.6% (active)
COc1cc(C(=O)OC(C)C(=O)NCC2CCCCC2)cc(NC(=O)c2ccco2)c1OC (stereo unspecified)	-2.06%
C/C(CC(=O)NC(C)(C)C)=N\NC(=O)c1ccco1	40.4% (active)
CNc1ccc(NC(C)=O)cc1[N+](=O)[O-]	-1.59%
CC(=O)c1ccc(NC(=O)c2sc3nc4n(c(=O)c3c2C)CCCCC4)cc1	47.8% (active)
COC(=O)Cn1nc(-c2ccccc2)c2cc(Cl)ccc21	-2.04%
CCOC(=O)c1c(C)[nH]c(C(=O)COc2ccc3c(c2)OCO3)c1C	18%
Cn1c(=O)c2sccc2n(Cc2ccc(Br)cc2)c1=O	-2.03%
